From paper PMC4552634, “A New Set of Chemical Starting Points with Plasmodium falciparum Transmission-Blocking Potential for Antimalarial Drug Discovery” (PLoS ONE, 2015)
Like-named read-outs stand apart in the source and are kept apart here. Among all 13,000 compounds or so, about 3,200 (25%) showed an effect of 50% or more. The list shows a part of the results.

Test system: P. falciparum stage V gametocytes
Set-up: BacTiter-Glo ATP luminescence viability of purified stage V gametocytes in 384-well plates, per cent inhibition versus DMSO
Conditions: 48 h, 5 µM, inhibitor

SMILES | % Inhibition [%] | % Inhibition (% Inhibition) [%]
NCc1ccc(-c2ccccc2CNC2CCN(Cc3ccccc3)CC2)cc1 [TCMDC-140468] | 88.27 | –
Cc1c[nH]c2ccc(/C=C/C(=O)NC3CCC(CCN4CCc5ccc(C#N)cc5CC4)CC3)cc12 (stereo not drawn) [TCMDC-139669] | 1.674 | –
COc1cccc(C(=O)Nc2ccc(Nc3nc(C)cc(N(C)C)n3)cc2)c1OC [TCMDC-124719] | 58.09 | –
CCOC(=O)c1ccc(NC(=O)Nc2ccc(-c3cccc(-c4nc5c(C)cccc5[nH]4)c3)cc2)cc1 [TCMDC-133262] | -3.129 | –
CCCCN(CCCC)CCNC(=O)c1cccc(NC(=O)N2CCc3cc(SC)c(C(F)(F)F)cc32)c1 [TCMDC-139012] | -13.47 | –
CN1CCN(CCCN(Cc2cccc(-c3ccc(CNC4CCCC4)cc3)c2)C(=O)/C=C/c2ccccc2)CC1 [TCMDC-140544] | 99.25 | –
CN(c1cc(NC(=O)c2ccc(F)cc2)ccn1)C1CCN(Cc2cccc(C#N)c2)CC1 [TCMDC-134975] | 15.95 | –
Cc1cccc(Nc2nccc(Nc3cccc(C(=O)NCCN4CCOCC4)c3)n2)c1 [TCMDC-124774] | -4.453 | –
C=Cc1c(C2CCN(CCCCNC(=O)c3ccc(-c4ccc(C#N)cc4)cc3)CC2)ccc2c1CCCC2 [TCMDC-135273] | 38.74 | –
Cc1cccc(CN2CCC(C(=O)Nc3ccc(-c4nc5ccccc5[nH]4)cc3)CC2)n1 [TCMDC-124614] | -28.63 | –
O=C(NC1CCN(CC2(c3ccc(Cl)cc3)CCCCC2)CC1)c1ccn[nH]1 [TCMDC-124828] | 65.33 | –
Cc1cccc2nc(-c3ccc(-c4ccc(CN5CCN(C6CCN(C)CC6)CC5)cc4)s3)[nH]c12 [TCMDC-133866] | 107 | –
CCC[C@@H]([C@@H](CC1CCCCC1)C(=O)N[C@H](C(=O)Nc1nccs1)[C@@H](C)OCc1ccccc1)N(O)C=O [TCMDC-138051] | -19.92 | –
c1cc(CNc2ncc(-c3ccsc3)c(-c3nccs3)n2)ccn1 [TCMDC-125371] | 35.87 | –
Cc1cc(N2CCCC2)nc(Nc2ccc(NC(=O)c3ccccc3)cc2)n1 [TCMDC-124713] | -11.14 | –
Cc1cc(N[C@@H](CC(C)C)C(=O)NCCc2ccccc2)nc(NCCc2cccs2)n1 [TCMDC-134816] | 67 | –
N#Cc1cccc(C(=O)Nc2ccc(-c3cccc(CN4CCCC4)c3)cc2)c1 [TCMDC-132674] | 97.51 | –
N#Cc1ccc(-c2ccc(C(=O)NCC3CCN(CCN4CCC(c5ccc6c(c5OCC(N)=O)CCCC6)CC4)CC3)cc2)cc1 [TCMDC-134563] | 103.8 | –
O=C(/C=C/c1ccc(Cl)cc1)NCCCCCN1CCN(C(=O)Nc2ccc(Cl)c(C(F)(F)F)c2)CC1 [TCMDC-136093] | 12.32 | –
CN1CCN(c2cc3c(Nc4ccc5c(cnn5Cc5ccccc5)c4)ncnc3cn2)CC1 [TCMDC-137767] | 5.484 | –
CCc1cn2c3c(cc(C(=O)N[C@@H](Cc4ccccc4)[C@H](O)CNCC(C)C)cc13)N(C)S(=O)(=O)CC2 [TCMDC-135804] | 36.82 | –
CCNC(=O)c1ccc(-n2nc(C)cc2-c2ccccc2)cc1 [TCMDC-124440] | -33.35 | –

SMILES | % Inhibition [%] | % Inhibition (% Inhibition) [%]
CC(C)CNCc1ccc(-c2ccc(CN(CCCN3CCN(C)CC3)C(=O)/C=C/c3ccccc3)cc2)cc1 [TCMDC-140546] | 104.5 | –
O=C(/C=N/O)Nc1ccccc1[N+](=O)[O-] [TCMDC-123981] | -3.715 | –
CCCCCN1C(=O)C(c2ccccc2)(c2ccccc2)N=C1N [TCMDC-136877] | -32.2 | –
CCOC(=O)NC1=NC(C)(C)N(OCCCOc2cc(Cl)c(Cl)cc2Cl)C(N)=N1 [TCMDC-131741] | -6.814 | –
CC(C)c1sc(N2CCN(C)CC2)nc1C(=O)Nc1ccc(F)cc1C(F)(F)F [TCMDC-134300] | 32.87 | –
Cc1noc(C)c1S(=O)(=O)N(C)Cc1ccc(-c2ccc(Cl)cc2)o1 [TCMDC-125303] | -57.93 | –
CCCC(=O)c1cnc2c(I)cccc2c1Nc1ccccc1C [TCMDC-138960] | -3.378 | –
O=C(NCCCCN1CCC(c2ccc(-c3ccco3)cc2)CC1)c1ccc(NC(=O)c2ccc(Cl)cc2)cc1 [TCMDC-138321] | 113.6 | –
NC(=O)c1ccsc1NC(=O)CNC(c1ccccc1)c1ccc(Cl)cc1 (stereo not drawn) [TCMDC-125330] | 14.63 | –
COc1ccccc1C1CN(Cc2coc3ccccc3c2=O)Cc2ccccc2O1 (stereo not drawn) [TCMDC-124669] | 4.679 | –
COc1cc2nc(NCc3cccc(CNC(=O)c4ccc(-c5ccc(C(C)=O)cc5)cc4)c3)nc(N)c2cc1OC.O=C(O)C(F)(F)F [TCMDC-138177] | 117.9 | –
CC(C)(CNC(=O)C1CCN(Cc2ccc(Cl)cc2)CC1)c1nc(-c2ccc(Cl)c(O)c2)c(-c2ccncc2)[nH]1 [TCMDC-141138] | -35.73 | –
CN1CCN(Cc2cc3cc(NC(=O)/C=C/c4cccc(Cl)c4)ccc3s2)CC1 [TCMDC-135630] | -63.97 | –
O=C(/C=C/c1ccc2ccccc2c1)NCC1(c2ccc(-c3ccccc3)cc2)CCOCC1 [TCMDC-134257] | 16.18 | –
COc1ccc2ncc(C#N)c(CCN3CCC(NCc4cnc5c(c4)OCCO5)CC3)c2n1 [TCMDC-135230] | 35.06 | –
COc1ccc(Nc2nccc(-c3ccc4ccnc(NCCCCN)c4c3)n2)cc1 [TCMDC-136642] | 94.8 | –
O=C(NCCCCN1CCC(c2ccc3ccccc3c2O)CC1)c1ccc(NC(=O)c2ccc(Cl)cc2)cc1 [TCMDC-138654] | 82.05 | –
COc1ccc(-c2ccccc2)cc1NC(=S)NC1CCC(CN2CCC(c3c[nH]c4ccccc34)CC2)CC1 (stereo not drawn) [TCMDC-140200] | – | 105.5
O=S(=O)(c1cccc(Br)c1)N1CCCCC(c2ccc(C(F)(F)F)cc2)=N1 [TCMDC-134539] | -27.96 | –
O=C(Nc1cccc(CN2CCCN(Cc3ccc(O)cc3)CC2)c1)c1cccc(Cl)c1 [TCMDC-141817] | -7.519 | –
CN(CCN(C)CC(O)c1ccc(Cl)c(Cl)c1)CC(O)c1ccc(Cl)c(Cl)c1 (stereo not drawn) [TCMDC-141988] | -33.12 | –
COc1cc(C2=NN(S(=O)(=O)c3c(C)cc(C)cc3C)CCCC2)ccc1Cl [TCMDC-136217] | 20.4 | –

SMILES | % Inhibition [%] | % Inhibition (% Inhibition) [%]
Cc1noc(C)c1-c1cccc(CNCc2ccc(-c3ccc(-c4nc5cc(C(F)(F)F)ccc5[nH]4)cc3)cc2)c1.O=C(O)C(F)(F)F [TCMDC-133058] | 15.98 | –
Oc1cc(Nc2ccnc3cc(-c4cccc(CN5CCCCC5)c4)ccc23)c(F)cc1Cl [TCMDC-138433] | 38.27 | –
CC(C)C1=NCc2ccc([N+](=O)[O-])cc2C(=O)N1 [TCMDC-131785] | -3.925 | –
COc1ccccc1C1CN(CCNC(=O)c2ncc(C)[nH]2)Cc2ccccc2O1 (stereo not drawn) [TCMDC-124657] | -1.409 | –
CCC(C)(CC)C(=O)n1ncc2c3c(N)nc(N)nc3ccc21 [TCMDC-137335] | -46.13 | –
O=C(/C=C/c1ccc(Cl)c(Cl)c1)NCCCCCN1CCCC(C(=O)Nc2cccc(Cl)c2)C1 (stereo not drawn) [TCMDC-136122] | -10.14 | –
CNCCNCc1cccc(-c2cccc(-c3nc4ccc(C(F)(F)F)cc4[nH]3)c2)c1 [TCMDC-132827] | 52.85 | –
COc1ccc2c(c1CCNCCCCNCCc1c(OC)ccc3c1CCCC3)CCCC2 [TCMDC-137324] | 111.7 | –
O=C(N[C@@H](CC1CCCCC1)C(=O)NCCN1CCCC1)c1ccc(O)c(-c2ccc(Cl)c(Cl)c2)c1 [TCMDC-140830] | 4.598 | –
O=C(Nc1cccc(-c2ccc(-c3nc4ccc(C(F)(F)F)cc4[nH]3)cc2)c1)Nc1ccc(Cl)c(Cl)c1 [TCMDC-133274] | -18.31 | –
CN(CCN(C)C(=O)NCc1ccccc1)C(=O)NCc1ccccc1 [TCMDC-138997] | -5.894 | –
O=C(CCCCCNC(=O)c1ccc(O)c(-c2ccc(Cl)c(Cl)c2)c1)NC1CCCc2ccccc21 (stereo not drawn) [TCMDC-140866] | 4.143 | –
Fc1cccc(COc2ccc(Nc3ncnc4sc(C#CCNC5CCC5)cc34)cc2Cl)c1 [TCMDC-138785] | 4.873 | –
CN(C)CCOc1cc(NC(=O)Nc2ccc(-c3ccccc3)cc2Cl)ccc1I [TCMDC-139140] | -41.53 | –
COc1ccc(-c2cccc(NC(=O)c3cccc(C#N)c3)c2)cc1CNC(C)C [TCMDC-132622] | 84.95 | –
COc1cc(CNCCCNc2nc3ncccc3[nH]2)c2[nH]cc(Br)c2c1 [TCMDC-140259] | -28.64 | –
CCOC(=O)c1ccc(NC(=O)Nc2cccc(-c3cccc(-c4nc5c(C)cccc5[nH]4)c3)c2)cc1 [TCMDC-133264] | -4.791 | –
Cc1nnsc1C(=O)Nc1ccc(-c2ccc(-c3nc4ccccc4[nH]3)s2)cc1 [TCMDC-137077] | 0.7938 | –
COc1ccc(-c2ccccc2)cc1NC(=S)NC1CCC(CN2CCC(c3c[nH]c4ccccc34)CC2)CC1 (stereo not drawn) [TCMDC-140182] | – | 85.27
Nc1nnc(-c2ccc(Cl)c(Br)c2)c(N)n1 [TCMDC-137285] | -16.33 | –
NC(N)=NC(=O)Nc1cc(Cl)c(Br)c(Cl)c1 [TCMDC-137507] | -11.69 | –
Cc1ccccc1C1CCN(C2CCC(NC(=O)/C=C/c3cccc(Cl)c3F)CC2)CC1 (stereo not drawn) [TCMDC-133513] | -35.56 | –
